Reference: PubChem BioAssay (Tox21)
Results filed as inconclusive are left out. The source made the active and inactive calls. Unless noted, calls come from the whole dose curve; as a rule, active = well fitted curve in the direction sought with a large enough effect in the repeat runs; inconclusive = weak or mixed curves; inactive = no such curve, though single readings can be large; an effect the other way counts as inactive or inconclusive.

Columns and labels:
[1] = qHTS assay to identify small molecule agonists of the androgen receptor (AR) signaling pathway in the presence of an antagonist - cell viability counter screen (AID 1259379); note: nearly all actives have a fitted effect of over 25% in size; note: potency is the fitted concentration of half-maximal effect;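 for activity change, negative = cytotoxicity: MDA-kb2 human breast cancer cells carrying an MMTV luciferase reporter; series mostly up to about 92 µM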
Summary of the method: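 Viability counter screen: CellTiter-Fluor fluorescence, measured in the same wells as the luciferase read-out. MDA-kb2 cells, 3,000/well, with nilutamide at 3.0uM final and compounds at 15 concentrations, 16 hr at 37C, 0% CO2.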

[2] = qHTS assay to identify small molecule agonists of the estrogen receptor beta (ER-beta) signaling pathway - cell viability counter screen (AID 1259380); note: nearly all actives have a fitted effect of over 30% in size; note: potency is the fitted concentration of half-maximal effect
Summary of the method: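 Luminescence read-out (CellTiter-Glo, 30 min, room temp) taken in the same wells as the beta-lactamase reporter assay; ER-beta-UAS-bla HEK293T cells exposed to DMSO-dissolved compounds for 16 hr at 37C in 2% charcoal-stripped FBS medium.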

[3] = qHTS assay to identify small molecule antagonists of the estrogen receptor beta (ER-beta) signaling pathway - cell viability counter screen (AID 1259382); note: series mostly up to about 92 µM; nearly all actives have a fitted effect of over 55% in size
Summary of the method: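 Luminescent ATP read-out (CellTiter-Glo, 30 min, RT) taken in the same wells as the bla reporter assay. HEK293T ER-beta-UAS-bla cells in 2% charcoal-stripped FBS were exposed to compounds with 1nM E2 for 16 hr at 37C.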

[4] = biological target: Estrogen receptor (Homo sapiens) (UniProt P03372); assay: qHTS assay to identify small molecule agonists of the estrogen receptor alpha (ER-alpha) signaling pathway in the presence of an antagonist (AID 1259383; calls by dose curve; note: top concentration of the series differs between compounds; nearly all actives have a fitted effect of over 15% in size)
Summary of the method: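 Luciferase luminescence (ONE-Glo, 30min at room temperature) measured in VM7Luc4E2 cells after 22hr compound exposure at 15 concentrations, with 10.0nM ICI-182,780 final present; cells express endogenous ER-alpha and carry four EREs upstream of luciferase.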

[5] = qHTS assay to identify small molecule agonists or antagonists of the thyroid stimulating hormone receptor (TSHR) signaling pathway - wild type cell line counter screen (AID 1259384; calls by dose curve)
Summary of the method: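 Wild-type Hek293 cells, 800/well, 18 h at 37C, then compound with Ro20-1724 for 30 min RT. cAMP by HTRF (cAMP-d2/anti-cAMP cryptate), 1 h RT, fluorescence read. 15 concentrations, triplicates.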

[6] = biological target: Thyrotropin receptor (Homo sapiens) (UniProt P16473); assay: qHTS assay to identify small molecule antagonists of the thyroid stimulating hormone receptor (TSHR) signaling pathway (AID 1259385; calls by dose curve; note: nearly all actives have a fitted effect of over 20% in size)
Summary of the method: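 TSHR-HEK293 cells (800/well) plated 18 h, then compounds with Ro20-1724 and TSH at 1.5 ng/mL final, 30 min at room temperature. cAMP quantified by HTRF (cAMP-d2/anti-cAMP-cryptate, 1 h); 15 concentrations in triplicate.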

[7] = qHTS assay to identify small molecule agonists of the estrogen receptor alpha (ER-alpha) signaling pathway in the presence of an antagonist - cell viability counter screen (AID 1259386);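 note: cells exposed to compounds for 22 h at 37 °C before the viability read; nearly all actives have a fitted effect of over 30% in size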; note: potency is the fitted concentration of half-maximal effect; for activity change, negative = cytotoxicity: series mostly up to about 92 µM
Summary of the method: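 Read-out: CellTiter-Fluor fluorescence after 1hr reagent incubation, measured in the same wells as the luciferase readout. VM7Luc4E2 cells were exposed to 15 compound concentrations with 10.0nM ICI-182,780 for 22hr at 37C.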

[8] = biological target: Androgen receptor (Homo sapiens) (UniProt P10275); assay: qHTS assay to identify small molecule agonists of the androgen receptor (AR) signaling pathway in the presence of an antagonist (AID 1259381; calls by dose curve; note: nearly all actives have a fitted effect of over 15% in size)
Summary of the method: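 Luciferase read-out (ONE-Glo, 30min room temperature) in MDA-kb2 MMTV-reporter cells; agonist mode run in presence of AR antagonist nilutamide, 3.0uM final. Compounds tested as 15-point series, 16hr exposure at 37C, 0% CO2.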

[9] = biological target: Estrogen receptor beta (Homo sapiens) (UniProt Q92731); assay: qHTS assay to identify small molecule antagonists of the estrogen receptor beta (ER-beta) signaling pathway (AID 1259378; active = well fitted inhibition curve with a large enough effect in the signal ratio in the repeat runs, not every such curve was filed as active; the % refers to the signal ratio)
Summary of the method: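 ER-beta-UAS-bla HEK293T cells in 2% charcoal-stripped FBS medium treated with compound plus 1nM final 17-beta-estradiol for 16 hr at 37C. Beta-lactamase reporter read by FRET substrate fluorescence after 2 hours at room temperature.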
% is set by controls: 0 for no effect and ±100 for the full control effect.

Estrogen receptor (Homo sapiens), sequence (P03372 whole entry, looked up): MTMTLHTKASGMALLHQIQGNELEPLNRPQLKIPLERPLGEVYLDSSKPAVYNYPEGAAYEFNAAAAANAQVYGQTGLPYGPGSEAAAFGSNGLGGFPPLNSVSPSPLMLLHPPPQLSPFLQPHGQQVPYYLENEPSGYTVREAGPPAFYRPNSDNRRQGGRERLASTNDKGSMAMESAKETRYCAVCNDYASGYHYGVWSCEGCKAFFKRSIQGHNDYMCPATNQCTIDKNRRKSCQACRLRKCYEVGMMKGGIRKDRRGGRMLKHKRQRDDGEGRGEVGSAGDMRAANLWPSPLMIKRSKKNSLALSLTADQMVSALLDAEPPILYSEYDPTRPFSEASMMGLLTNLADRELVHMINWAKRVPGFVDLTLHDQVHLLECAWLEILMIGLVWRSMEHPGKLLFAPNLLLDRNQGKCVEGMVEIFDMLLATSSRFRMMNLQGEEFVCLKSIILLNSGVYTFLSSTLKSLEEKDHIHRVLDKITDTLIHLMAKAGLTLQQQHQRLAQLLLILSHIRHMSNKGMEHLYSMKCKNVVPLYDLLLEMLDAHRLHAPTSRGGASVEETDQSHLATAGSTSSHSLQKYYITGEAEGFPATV
Thyrotropin receptor (Homo sapiens), sequence (P16473 whole entry, looked up): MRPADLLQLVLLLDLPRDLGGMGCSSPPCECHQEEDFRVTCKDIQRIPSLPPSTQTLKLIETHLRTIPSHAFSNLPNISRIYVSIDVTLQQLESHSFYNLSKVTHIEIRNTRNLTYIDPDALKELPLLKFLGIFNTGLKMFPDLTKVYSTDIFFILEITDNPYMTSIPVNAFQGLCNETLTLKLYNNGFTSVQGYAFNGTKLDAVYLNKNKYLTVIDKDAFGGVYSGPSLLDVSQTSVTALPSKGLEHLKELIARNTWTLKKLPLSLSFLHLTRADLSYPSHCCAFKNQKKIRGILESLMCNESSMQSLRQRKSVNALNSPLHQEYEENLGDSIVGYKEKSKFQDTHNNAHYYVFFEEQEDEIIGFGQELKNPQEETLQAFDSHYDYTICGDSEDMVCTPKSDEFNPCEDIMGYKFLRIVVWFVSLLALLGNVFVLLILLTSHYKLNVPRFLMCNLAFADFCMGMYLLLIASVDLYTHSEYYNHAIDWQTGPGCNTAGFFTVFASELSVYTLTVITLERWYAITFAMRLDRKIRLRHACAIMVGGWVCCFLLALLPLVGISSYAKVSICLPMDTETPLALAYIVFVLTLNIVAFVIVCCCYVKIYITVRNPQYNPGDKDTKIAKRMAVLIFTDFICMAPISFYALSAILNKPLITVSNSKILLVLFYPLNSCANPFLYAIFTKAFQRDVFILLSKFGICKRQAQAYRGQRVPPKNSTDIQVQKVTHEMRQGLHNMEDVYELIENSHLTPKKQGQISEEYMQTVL
Androgen receptor (Homo sapiens), sequence (P10275 whole entry, looked up): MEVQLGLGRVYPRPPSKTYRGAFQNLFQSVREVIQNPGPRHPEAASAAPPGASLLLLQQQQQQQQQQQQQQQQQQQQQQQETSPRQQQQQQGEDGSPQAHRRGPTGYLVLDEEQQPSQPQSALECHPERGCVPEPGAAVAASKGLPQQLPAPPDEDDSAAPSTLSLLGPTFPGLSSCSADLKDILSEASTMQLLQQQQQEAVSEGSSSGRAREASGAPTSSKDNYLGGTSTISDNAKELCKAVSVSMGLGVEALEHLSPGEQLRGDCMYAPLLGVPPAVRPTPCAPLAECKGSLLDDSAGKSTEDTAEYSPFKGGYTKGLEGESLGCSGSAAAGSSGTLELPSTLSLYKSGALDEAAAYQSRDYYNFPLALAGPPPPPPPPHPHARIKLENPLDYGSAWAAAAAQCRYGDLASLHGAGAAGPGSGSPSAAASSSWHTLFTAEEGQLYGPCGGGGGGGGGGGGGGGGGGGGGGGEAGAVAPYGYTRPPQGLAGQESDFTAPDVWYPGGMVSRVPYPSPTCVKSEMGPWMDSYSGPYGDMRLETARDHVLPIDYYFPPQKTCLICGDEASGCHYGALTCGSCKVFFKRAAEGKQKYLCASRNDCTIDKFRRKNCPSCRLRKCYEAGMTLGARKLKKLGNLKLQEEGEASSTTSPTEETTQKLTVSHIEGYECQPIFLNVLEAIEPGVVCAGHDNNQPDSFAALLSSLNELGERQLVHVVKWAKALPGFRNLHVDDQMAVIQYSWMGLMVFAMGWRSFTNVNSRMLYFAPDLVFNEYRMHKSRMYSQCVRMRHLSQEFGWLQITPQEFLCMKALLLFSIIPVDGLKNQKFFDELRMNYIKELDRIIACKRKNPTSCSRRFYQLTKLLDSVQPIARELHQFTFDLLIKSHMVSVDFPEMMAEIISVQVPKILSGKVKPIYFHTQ
Estrogen receptor beta (Homo sapiens), sequence (Q92731 whole entry, looked up): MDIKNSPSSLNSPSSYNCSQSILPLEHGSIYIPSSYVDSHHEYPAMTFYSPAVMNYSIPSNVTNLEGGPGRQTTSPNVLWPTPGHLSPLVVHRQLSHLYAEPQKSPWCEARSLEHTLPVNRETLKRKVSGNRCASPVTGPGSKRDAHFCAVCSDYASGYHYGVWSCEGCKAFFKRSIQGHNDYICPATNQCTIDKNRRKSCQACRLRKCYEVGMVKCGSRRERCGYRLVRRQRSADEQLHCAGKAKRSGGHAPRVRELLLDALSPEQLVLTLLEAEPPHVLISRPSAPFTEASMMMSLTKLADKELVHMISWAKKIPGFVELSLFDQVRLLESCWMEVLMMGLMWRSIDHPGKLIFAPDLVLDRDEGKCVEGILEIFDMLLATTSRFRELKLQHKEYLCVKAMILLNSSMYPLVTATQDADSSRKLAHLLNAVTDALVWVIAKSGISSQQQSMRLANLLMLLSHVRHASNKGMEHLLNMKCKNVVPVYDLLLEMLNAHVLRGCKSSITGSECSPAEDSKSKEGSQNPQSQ

CN=C(N)NC(=O)Nc1c(C)cccc1C
inactive: Potency [1] | Potency [2] | Potency [3] | Potency [4] | Potency [5] | Potency [6] | Potency [7]

Cc1ccc2c(c1[N+](=O)[O-])C(=O)c1ccccc1C2=O
inactive: Potency [1] | Potency [2] | Potency [3] | Potency [5] | Potency [6]

O=C(O)c1cccc(Oc2ccccc2)c1
inactive: Potency [1] | Potency [2] | Potency [3] | Potency [4] | Potency [5] | Potency [6] | Potency [7]

CCCCCCCCCCCCCOS(=O)(=O)O
active: Potency [2] 54.5 µM
inactive: Potency [1] | Potency [8] | Potency [5] | Potency [6]

CC(C)OC(=O)c1ccccc1C(=O)OC(C)C
inactive: Potency [1] | Potency [2] | Potency [3] | Potency [4] | Potency [5] | Potency [6]

COc1ccc(CCN(C)CCCN2CCc3cc(OC)c(OC)cc3CC2=O)cc1OC
inactive: Potency [1] | Potency [2] | Potency [3] | Potency [4] | Potency [7]

COc1ccc(-n2nc(C(F)F)cc2-c2ccc(S(C)=O)cc2)cc1 (configuration not stated)
inactive: Potency [1] | Potency [2] | Potency [3] | Potency [4] | Potency [5] | Potency [6] | Potency [7]

Cc1ccc(NC(=O)N(C)C)cc1NC(=O)N(C)C
inactive: Potency [1] | Potency [2] | Potency [3] | Potency [4] | Potency [5] | Potency [6] | Potency [7]

CCC(CO)(CO)[N+](=O)[O-]
inactive: Potency [1] | Potency [2] | Potency [3] | Potency [4] | Potency [5] | Potency [6] | Potency [7]

COC(CC(C)CCCC(C)(C)O)OC (configuration not stated)
inactive: Potency [1] | Potency [2] | Potency [3] | Potency [5] | Potency [6] | Potency [7]

CC(C)(C(=O)c1cccnc1)c1cccnc1
inactive: Potency [1] | Potency [2] | Potency [3] | Potency [4] | Potency [5] | Potency [6] | Potency [7]

O=C(O)CCS
inactive: Potency [1] | Potency [2] | Potency [3] | Potency [4] | Potency [5] | Potency [6] | Potency [7]

CC(C)(C)C1(CCc2ccc(Cl)cc2)CO1 (configuration not stated)
inactive: Potency [1] | Potency [2] | Potency [3] | Potency [4] | Potency [5] | Potency [6] | Potency [7]

CC(=O)NNC(C)=O
inactive: Potency [1] | Potency [2] | Potency [3] | Potency [4] | Potency [5] | Potency [6] | Potency [7]

COC(C)(C)OC
inactive: Potency [1] | Potency [2] | Potency [3] | Potency [4] | Potency [5] | Potency [6] | Potency [7]

CC(C)(C)S
inactive: Potency [1] | Potency [2] | Potency [3] | Potency [4] | Potency [5] | Potency [6] | Potency [7]

Cc1c(C2(c3cc(Br)c(O)c(Br)c3C)OS(=O)(=O)c3ccccc32)cc(Br)c(O)c1Br
inactive: Potency [9]
active: Potency [1] 14.9 µM | Potency [2] 23.6 µM | Potency [7] 13.3 µM

CCCCCC
inactive: Potency [1] | Potency [2] | Potency [3] | Potency [5] | Potency [6] | Potency [7]

CCOC(=O)Oc1ccc(CCNC(=O)[C@H](CCSC)NC(C)=O)cc1OC(=O)OCC
inactive: Potency [1] | Potency [2] | Potency [8] | Potency [3] | Potency [4] | Potency [5] | Potency [6] | Potency [7]

O=C(O)/C=C/c1ccc(O)c(O)c1
inactive: Potency [1] | Potency [2] | Potency [8] | Potency [3] | Potency [6] | Potency [7]

COc1ccc2nc(S(=O)Cc3ncc(C)c(OC)c3C)[nH]c2c1 (configuration not stated)
inactive: Potency [1] | Potency [2] | Potency [3] | Potency [4] | Potency [5] | Potency [6]

CC(=O)C(=O)CC(C)C
inactive: Potency [1] | Potency [2] | Potency [3] | Potency [4] | Potency [5] | Potency [6] | Potency [7]

CC(C)N=C=NC(C)C
inactive: Potency [1] | Potency [3]

O=C(/C=C/c1ccc([N+](=O)[O-])cc1)c1ccccc1
inactive: Potency [3] | Potency [5] | Potency [6]

Nc1ccc(N=Nc2ccc(N)cc2)cc1
inactive: Potency [4] | Potency [5] | Potency [6]
active: Potency [1] 27.3 µM | Potency [7] 24.3 µM

CCCCCCCC(=O)Oc1c(Br)cc(C#N)cc1Br
inactive: Potency [1] | Potency [5] | Potency [6] | Potency [7]

CCC(Cl)CC(Cl)C(Cl)C(Cl)C(Cl)C(C)Cl (configuration not stated)
inactive: activity change, negative = cytotoxicity [1] 2.03% [at 19 µM] | activation [8] 4.69% [at 19 µM] | activity change, negative = cytotoxicity [3] -4.67% [at 19 µM] | cAMP activity change [5] 4.41% [at 18.9 µM, active compounds read high] | activity change, negative = inhibition [6] -0.191% [at 19 µM] | activity change, negative = cytotoxicity [7] 5.27% [at 19 µM]

FC(F)(F)C(F)(F)C(F)(F)C(F)(F)CCI
inactive: Potency [1] | Potency [2] | Potency [3] | Potency [5] | Potency [6] | Potency [7]
